# Results published in PubChem BioAssay (NCI).
# About 83,000 compounds went through this panel and 20% of them were active in at least one assay; those are over-represented in the sample as a whole.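 Growth was measured after 48 h exposure to one concentration of compound in 96-well plates. Values under 10 count as active.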 A number with no mark means an inactive call. The source made the active and inactive calls.
# System: T-47D breast
# Assay: NCI-60 one-dose screen, 48 h (100 = growth as untreated, 0 = no growth, -100 = all killed)
# Conditions: 10 µM unless noted
row,SMILES,growth
1,O=C(O)Cn1ccc2ccccc21,135%
2,Cc1ccc2nc(CN(CCN(Cc3nc4ccc(C)cc4[nH]3)Cc3nc4ccc(C)cc4[nH]3)Cc3nc4ccc(C)cc4[nH]3)[nH]c2c1,-93% (active)
3,CO[C@@]12[C@@H]3NC3CN1C1=C(C(=O)C(N)=C(C)C1=O)[C@@H]2COC(N)=O (stereo partly drawn),40.8%
4,CCCCCNCCCCCNc1cc(OC)cc2cccnc12,68.1%
5,Cc1cc(O)ccc1C1=NN(c2ccc(S(N)(=O)=O)cc2)C(=O)CC1,45.8%
6,CC(=O)OC1Oc2cc(C)c(C)cc2-c2oc(=O)c(-c3ccc(F)cc3)cc21 (stereo not drawn),52.5%
7,CCCCCCCCCCCCCCCC1=NCC[N+]1(CCO)CCO,78.8%
8,Nc1cc2nc3ccccc3oc-2cc1=O,69.9%
9,O=[N+]([O-])c1cc(F)c2cccnc2c1O,99.5%
10,O=C1C=CC(=O)N1CO,132%
11,COc1ccc(C2C=C(c3ccc(Cl)cc3)N=C3SC=CN32)cc1 (stereo not drawn),104%
12,CCCCCc1c(C)[nH]c(/C=C2\N=C(c3ccc[nH]3)C=C2CC)c1C,-75% (active)
13,COc1ccc(CCN2COc3c([C@@H](C)CCC=C(C)C)ccc(C)c3C2)cc1OC,-23% (active)
14,Cc1nc([C@H]2CC[C@H]3[C@@H]4CCC5=CC(=O)CC[C@]5(C)[C@H]4CC[C@]23C)cs1,42%
15,Cn1c(=O)c2c3c(oc2c2ccccc21)C(=O)c1ccccc1C3=O,9.7% (active)
16,CN(CCO)c1ccc(N2Cc3ccccc3OC3=C2C(=O)c2c(O)ccc(O)c2C3=O)cn1,-42.7% (active)
17,Fc1ccc(-c2nnc(N3CCOCC3)c3ccccc23)cc1,102%

row,SMILES,growth
1,CC(=O)[C@@]1(O)[C@H](C)C[C@H]2[C@@H]3C=C(C)C4=Cc5c(cnn5-c5ccccc5)C[C@]4(C)[C@H]3[C@@H](O)C[C@@]21C,44.4%
2,N#Cc1c(N)n(C2OC(CO)C(O)C2O)c2ncnc(N)c12 (stereo not drawn),-46.2% (active)
3,CCCCCCCCCCCCCCCCCC1=NC(C)(C)CN1C(C)(C)CO,-19.5% (active)
4,CC(=O)OC1Oc2cc(C)c(C)cc2-c2oc(=O)c(-c3cc4ccccc4oc3=O)cc21 (stereo not drawn),91.9%
5,SCc1ccc(CS)cc1,101%
6,CC1=C(C(=O)Nc2ccc(F)cc2)C(c2ccccc2)C2=C(CC(C)(C)CC2=O)N1 (stereo not drawn),63.6%
7,O=C(C(=O)c1cccnc1)c1cccnc1,170%
8,Clc1ccc2c(c1)-n1cccc1C(c1ccc3ccccc3c1)=NC2,76.5%
9,F,18.2% [6.87 mM]
10,COc1cccc(OCC(O)CN2CCN(c3ccccc3)CC2)c1 (stereo not drawn),100%
11,CSCCC1NC(=O)C(C(C)=Nc2ccccc2)=C1O (stereo not drawn),103%
12,CC(OC(=O)Nc1cccc(Cl)c1)C(=O)O (stereo not drawn),93.2%
13,C1=C\CCCCN2CC[C@H]3[C@H](CCCC/C=C\CCCN4C[C@@H](CCCCC/1)C[C@@H]3C4)C2,71.4%
14,CCOc1c(C#N)c2c(N)ncnc2n1C1OC(CO)C(O)C1O (stereo not drawn),15.4%
15,COc1cc(/C=C/c2ccc3c(Br)cc(Br)c(O)c3n2)ccc1O,4.66% (active)
16,O=C(Nc1ccc(Oc2ccc(NC(=O)Nc3ccccc3Cl)cc2)cc1)Nc1ccccc1Cl,45.3%
